# About 430 (23%) of roughly 1,900 compounds were called active.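 How the source made its calls: active means duplicate-averaged calcium rise in uninduced cells above buffer wells' mean plus 5 SD; inactive means the rest.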 The sample as a whole holds a higher share of actives than the screen did.
# Assay: direct calcium signal without carbachol stimulation – cell-based, HEK293 M3R, non-induced, no carbachol, second counter-screen, artefact control for RGS4 inhibitor project, confirmation (AID 493001)
# Conditions: Fluo-4 calcium, at 10 µM; stronger effect = higher value
row,Compound,calcium response (agonist-mode artifact)
1,Cc1ccc2c(c1)=C/C(=C\c1c(O)[nH]c(=O)[nH]c1=O)C(=O)N=2,inactive
2,O=C1NC(=O)N(Cc2ccco2)C(=O)/C1=C\c1ccc(-c2ccc(F)cc2)o1,152% (active)
3,O=C(N/N=C/c1c(O)n(Cc2ccccc2)c(=O)[nH]c1=O)c1ccccc1,inactive
4,CCN1C(=O)C(=Cc2c(C)n(CC(=O)NCC3CCCO3)c3ccccc23)C(=O)N(CC)C1=S (centres undefined),13.5% (active)

# — PubChem BioAssay AID493001 (Johns Hopkins Ion Channel Center, 2010)
